Tests used:
Conditions in all cases: concentration: 10 µM; 24 h
[1] = system: HCC1569; assay: cell number relative to DMSO (% of DMSO); higher = more cells (less growth inhibition / toxicity)
Summary of the method: (§1)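 For HCC1569 and TDF cells, compounds at 10 µM were applied for 24 h at 37 °C in triplicate in 384-well plates. Cells were fixed in 3.7% formaldehyde, stained for H1.0 and with DAPI, and imaged at ×10 over six fields per well. The endpoint, H1.0 nuclear intensity or cell number, is shown as percent of the plate control using the median of replicates. Positional effects were smoothed for HCC1569 only.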

[2] = system: TDF; assay: as above
Summary of the method: as §1

[3] = system: TDF; assay: H1.0 immunofluorescence intensity relative to DMSO (% of DMSO); higher = stronger H1.0 induction, active = 120 or more
Summary of the method: as §1

[4] = system: HCC1569; assay: H1.0 immunofluorescence intensity relative to DMSO (% of DMSO); higher = stronger H1.0 induction, active = 140 or more
Summary of the method: as §1
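Wherever H1.0 immunofluorescence intensity relative to DMSO is given: TDF is a line of transformed human dermal fibroblasts of mesenchymal origin.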
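Wherever cell number relative to DMSO is given: TDF denotes transformed human dermal fibroblasts of mesenchymal origin.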

`O=C(Nc1ccc(Cl)cc1)C1CCCN(C(=O)c2cccc(-c3ccco3)c2)C1` (stereo unspecified) was tested, and the cell number [1] was 86.8, the cell number [2] was 98.7 and the H1.0 immunofluorescence intensity [3] was 95.1 (inactive). For the same compound, the H1.0 immunofluorescence intensity [4] was 116 (inactive).

With `C=CCN1CCc2cc(O)c(O)cc2C(c2ccccc2)C1` (racemic) the cell number [1] was 101, the cell number [2] was 108 and the H1.0 immunofluorescence intensity [3] was 90.9 (inactive). For the same compound, the H1.0 immunofluorescence intensity [4] was 101 (inactive).

With `C=CCc1ccc(O)c(-c2cc(CC=C)ccc2O)c1` [Magnolol] the cell number [1] was 98, the cell number [2] was 98.2 and the H1.0 immunofluorescence intensity [3] was 91.7 (inactive). The H1.0 immunofluorescence intensity [4] was 83 (inactive).

For `CC(C)(O)CCC(O)C(C)(O)C1CCC2(O)C3=CC(=O)C4CC(O)C(O)CC4(C)C3CCC12C` (stereo unspecified), the cell number [1] was 102, the cell number [2] was 97 and the H1.0 immunofluorescence intensity [3] was 102 (inactive). For the same compound, the H1.0 immunofluorescence intensity [4] was 94.8 (inactive).

`COC(=O)c1ccc2c(c1)nc(NC(=O)c1ccccc1)n2CCCc1ccccc1` was tested, and the cell number [1] was 80.4, the cell number [2] was 65.7 and the H1.0 immunofluorescence intensity [3] was 94.6 (inactive). The H1.0 immunofluorescence intensity [4] was 88.3 (inactive).

In the case of `O=C1c2cccc(O)c2C(=O)c2c(O)cc(CO)cc21` [Aloe-emodine], the cell number [1] is reported as 95.7, the cell number [2] is reported as 89.9 and the H1.0 immunofluorescence intensity [3] is reported as 97.3 (inactive). The H1.0 immunofluorescence intensity [4] was 99.5 (inactive).

In the case of `CCCCCC(O)C=CC1C2CC(CO2)C1CC=CCCCC(=O)O` (stereo unspecified), the cell number [1] is reported as 102, the cell number [2] is reported as 107 and the H1.0 immunofluorescence intensity [3] is reported as 93.7 (inactive). The H1.0 immunofluorescence intensity [4] was 99.9 (inactive).

`COCC(=O)OC1(CCN(C)CCCc2nc3ccccc3[nH]2)CCc2cc(F)ccc2C1C(C)C.Cl.Cl` (stereo unspecified) [Mibefradil dihydrochloride] was tested, and the cell number [1] was 84.2, the cell number [2] was 90.1 and the H1.0 immunofluorescence intensity [3] was 111 (inactive). The H1.0 immunofluorescence intensity [4] was 124 (inactive).

For `O=C(O)CCCC(O)C=CC=CC=CC(O)CC=CCCCCCO` (stereo unspecified) [20-Hydroxy-leukotriene B4], the cell number [1] was 100, the cell number [2] was 101 and the H1.0 immunofluorescence intensity [3] was 95.2 (inactive). The H1.0 immunofluorescence intensity [4] was 108 (inactive).

— the supplement of paper PMC7156485
